Screens from PubChem.
MBD2 DNA inh: blocks human MBD2 binding to methylated DNA | Q9UBB5 | actives 0.31% (n = 370,000) | TR-FRET, MBD2 binding to methylated oligonucleotide | inhibition, % at 4.4 µM; in the data active means inhibition above about 13%
Target sequence (Q9UBB5 whole entry, looked up): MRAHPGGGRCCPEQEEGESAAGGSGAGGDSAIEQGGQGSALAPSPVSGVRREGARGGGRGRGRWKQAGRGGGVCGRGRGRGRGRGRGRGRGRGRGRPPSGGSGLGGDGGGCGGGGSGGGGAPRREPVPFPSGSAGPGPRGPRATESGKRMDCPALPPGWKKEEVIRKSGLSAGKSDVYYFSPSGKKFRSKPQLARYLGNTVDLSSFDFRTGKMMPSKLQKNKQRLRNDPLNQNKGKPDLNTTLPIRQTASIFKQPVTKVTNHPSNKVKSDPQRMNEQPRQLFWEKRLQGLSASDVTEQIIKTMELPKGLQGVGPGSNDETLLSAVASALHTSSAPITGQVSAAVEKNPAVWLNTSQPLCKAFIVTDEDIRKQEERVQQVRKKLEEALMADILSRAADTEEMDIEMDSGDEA
CASP6 VEID inh: caspase-6 (human) enzyme inhibition | purified caspase-6, Z-VEID-R110 cleavage fluorescence | inhibition, % at 12.5 µM | actives 0.53% (n = 350,000);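 active means mean inhibition across replicates at least about 35%, with every replicate also reaching that limit, limit read from the data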
UHRF1 MBD2 ctr: human UHRF1 methylated DNA binding inhibitors | Q96T88 | UHRF1 binding to methylated oligo, TR-FRET | inhibition, % at 4.4 µM | actives 0.75% (n = 370,000); in the data active means inhibition above about 21%;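 further: UHRF1 SRA domain binding a hemimethylated CpG hairpin DNA probe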
LEDGF integ inh: blocks HIV-1 LEDGF/p75-dependent DNA integration; TR-FRET IN-LEDGF/p75 DNA integration, Eu/Cy5; inhibition, % at 3.7 µM; actives 0.64% (n = 370,000);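 active means inhibition above the screen-wide mean plus 3 SD, cut at about 13% in these data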;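 further: signal is the Cy5 over europium emission ratio at 671 and 618 nm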
IN multimer up: counter-screen for LEDGF/p75 integration inhibitors: HIV-1 integrase multimerization activators; shares compounds with LEDGF integ inh; TR-FRET HIV-1 integrase multimerization, biochemical; actives 17% (n = 2,000); AID 1053131; activation, % at 7.7 µM; in the data active means activation above about 8.9%
TR-FRET interf: counter-screen for LEDGF/p75 integration inhibitors: TR-FRET optical interference | inhibition, % at 7.7 µM | TR-FRET optical interference counterscreen, HIV-1 IN multimerization | 2,000 tested, under 10 active | shares compounds with LEDGF integ inh;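 active means inhibition above the mean over all tested compounds plus 3 SD, which no compound reached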
IN-LEDGF confirm: confirmation of HIV-1 LEDGF/p75-dependent integration inhibitors | inhibition, % at 3.7 µM | TR-FRET LEDGF/p75-dependent HIV-1 integration, biochemical | actives 36% (n = 2,000) | AID 1053136 | shares compounds with LEDGF integ inh; in the data active means inhibition above about 14%
A number is an active result; 0 = inactive; - = not tested or not shown. Shown are actives, neighbours in structure and some others; about 1.4% of the full set was active somewhere.

SMILES	MBD2 DNA inh	CASP6 VEID inh	UHRF1 MBD2 ctr	LEDGF integ inh	IN multimer up	TR-FRET interf	IN-LEDGF confirm
Cc1cc(/C=C2\C(=O)NC(=O)N(c3ccc(Br)cc3)C2=O)c(C)n1-c1cc(C(=O)O)cc(C(=O)O)c1	0	0	44	44	0	0	31
CC(=O)c1ccc2c(c1)C1C(Cl)C(Sc3ccccc3[N+](=O)[O-])CC1C(C(=O)O)N2 (centres undefined)	0	-	0	14	0	0	20
CN(C)[C@@H]1C(=O)C(C(N)=O)=C(O)[C@@]2(O)C(=O)C3=C(O)c4c(O)cccc4[C@@](C)(O)C3C[C@@H]12 (some centres undefined)	0	55	0	18	0	0	0
CCN1C(=O)C(=C2C=C(C)N(Cc3ccco3)C(C)=C2)C(=O)N(CC)C1=S	0	-	0	0	-	-	-
O=C(Cc1ccccn1)N1CCCCN2[C@H](CO)[C@H](c3ccc(-c4ccccc4F)cc3)[C@@H]2C1	-	0	-	-	-	-	-
COc1ccc(CN2Cc3cc(-c4ccc(OC)cc4)ccc3-n3nncc3C2)cc1	0	0	0	17	0	0	0
CN1C(=O)/C(=C/c2cccn2-c2ccc3ccccc3c2)C(=O)NC1=S	0	-	0	18	0	0	30
CC(C)(C)n1nnnc1C(c1cc2ccccc2o1)N1CCC2(CC1)C(=O)NCN2c1ccccc1 (centres undefined)	0	0	0	0	-	-	-
COc1cc2c(cc1OC)-c1c(OC)c(OC)cc3c1C(C2)N(C)CC3 (centres undefined)	0	69	34	20	0	0	0
O=C(Cc1cccnc1)N1CCCCN2[C@@H](CO)[C@H](c3ccc(C#CC4CC4)cc3)[C@@H]2C1	-	0	-	-	-	-	-
CN(C)[C@@H]1C(=O)C(C(N)=O)=C(O)[C@@]2(O)C(=O)C3=C(O)c4c(O)ccc(Cl)c4[C@@](C)(O)[C@H]3C[C@@H]12	0	0	0	14	0	0	0
O=C(Cc1cccnc1)N1CCCCN2[C@H](C1)[C@H](c1ccc(C#CC3CCCC3)cc1)[C@@H]2CO	-	0	-	-	-	-	-
CC(C)COC(=O)c1ccccc1C(=O)OCC(C)C	0	0	0	0	-	-	-
Nc1c(C(=O)NCCCc2ccccc2)c2nc3ccccc3nc2n1Cc1cccs1	0	-	0	26	0	0	0
O=C(O)[C@H]1[C@H](CO)[C@H]2Cn3c(ccc(-c4cccc(F)c4)c3=O)[C@@H]1N2CCc1ccccc1	-	0	-	-	-	-	-
COc1ccc(CC2c3cc(OC)c(OC)cc3CCN2C)cc1O (centres undefined)	0	0	0	0	-	-	-
Cc1cc(/C=C2\C(=O)NC(=O)N(c3cccc(Br)c3)C2=O)c(C)n1C	0	-	0	0	-	-	-
CC(C)OCCCNC(=O)c1c(N)n(CC2CCCO2)c2nc3ccccc3nc12 (centres undefined)	0	55	0	29	0	0	0
O=C(Cc1ccccn1)N1CCCCN2[C@@H](CO)[C@@H](c3ccc(-c4ccc(F)cc4)cc3)[C@@H]2C1	-	0	-	-	-	-	-
COc1ccc(C#Cc2ccc([C@@H]3[C@@H](CO)N4CCCCN(C(=O)Cc5ccncc5)C[C@@H]34)cc2)cc1	-	0	-	-	-	-	-
Cc1cc(/C=C2\C(=O)NC(=O)N(c3cccc(F)c3)C2=O)c(C)n1-c1cc(C(=O)O)cc(C(=O)O)c1	0	0	33	39	0	0	24
COc1ccc(C#Cc2ccc([C@H]3[C@@H](CO)N4CCCCN(C(=O)Cc5cccnc5)C[C@H]34)cc2)cc1	-	0	-	-	-	-	-
CN1C[C@H](CO)C=C2c3cccc4[nH]cc(c34)C[C@H]21	0	0	0	16	0	0	0
CC=Cc1ccc2n(c1=O)C[C@@H]1[C@@H](CO)[C@H](C(=O)N(C)C)N[C@H]21 (mixture of isomers)	-	0	-	-	-	-	-
O=C(Cc1ccccn1)N1CCCCN2[C@@H](CO)[C@H](c3ccc(Br)cc3)[C@@H]2C1	-	0	-	-	-	-	-
COc1ccc(OC(=O)N(C)C[C@@H]2OCc3ccccc3-c3c(n(C)c4ccccc34)C(=O)N([C@H](C)CO)C[C@H]2C)cc1	-	0	-	-	-	-	-
CC1=C[C@@H]2c3cccc4[nH]cc(c34)C[C@H]2N(C)C1	0	0	0	0	-	-	-
